# Among all 48,000 compounds or so, about 13,000 (27%) showed an effect of 50% or more. The list shows a part of the results.
# Test system: Wolbachia pipientis
# Experiment: Anti-Wolbachia Cell-Based Screen
# Format: functional
# Design: scale not given: in the data most compounds retested in dose-response had high values
# Conditions: 5 µM
row,Compound,Percent Effect
1,CCN(CCn1cccn1)Cc1nc(-c2ccoc2)oc1C,-32.03%
2,COc1cc([C@@H]2N[C@H](c3nccs3)Cc3ccsc32)cc(OC)c1OC,111.7%
3,O[C@@H]1C[C@@H](c2nc(-c3cccnc3)no2)N(C2CCOCC2)C1,9.041%
4,Cc1cccc(CN2CCC3(CCCN(Cc4cnn(C)c4)C3)C2)n1.O=C(O)C(F)(F)F.O=C(O)C(F)(F)F (stereo unspecified),99.91%
5,CCCS(=O)(=O)N1CCN(c2cc(-n3cnc(C)c3C)ncn2)CC1,-4.672%
6,O=c1cc(CN(CCO)C2CC2)nc2ccc(Cl)cn12,-6.925%
7,CN(C)C(=O)c1ccc(NCCNc2ccc3ccccc3n2)nc1,-5.082%
8,CC(C)(C)Cc1nnc(NCc2cccc(C#N)c2)o1,-57.27%
9,Cc1ccc(C2CCCN(C(=O)c3cnn(C)c3)C2)nc1 (stereo unspecified),105.1%
10,CNC(=O)c1sccc1S(=O)(=O)Nc1ccc(C)cc1,10.06%
11,CC(C)N(Cc1cccnc1)C(=O)CCSc1ccc(C#N)cc1,-11.64%
12,Cl.NC(c1ccc(Cl)cc1)c1cccs1 (stereo unspecified),-4.089%
13,CC(C(=O)NC1(C#N)CCCCC1)N1CCc2c(ncn2C)C1 (stereo unspecified),-1.256%
14,O=C(CCc1n[nH]c2c1CCCC2)N1C[C@@H]2CC[C@H](C1)N(CC1CC1)C2,3.665%
15,O=C1N[C@H]2OCCC[C@H]2[C@H](c2ccccc2C(=O)O)N1,55.53%
16,COc1ccc2[nH]c(=O)c(CN(C)CCN3CCCC3)cc2c1,-6.943%
17,COc1ccc(NC(=O)C2CCCO2)cc1OCc1cccnc1 (stereo unspecified),5.381%
18,Cc1c[nH]c(C(=O)N2CCC(c3nnc(CN(C)CCO)n3C)CC2)c1,-9.354%
19,CNS(=O)(=O)c1cccc(C(=O)N(C)Cc2ccsc2)c1,124.1%
20,N#Cc1ccc(SCCC(=O)NC(N)=O)cc1,0.3622%
21,Cc1cc(C)c(CNC(=O)NCc2ccc3c(c2)CCC3)c(=O)[nH]1,-7.046%
22,CC(C)(C)C(=O)NS(=O)(=O)c1ccc(C#N)cc1C(F)(F)F,-4.514%

row,Compound,Percent Effect
1,CCCC1CCCN(C(=O)Nc2ccnc(C(=O)N(C)C)c2)CC1 (stereo unspecified),-1.886%
2,Fc1cnc(N2CC[C@@H]3OC(COCc4cccnc4)CC[C@@H]32)nc1.O=C(O)C(F)(F)F.O=C(O)C(F)(F)F (stereo partly specified),-10.65%
3,Cc1nccc([C@@H]2C[C@@H]3CCN(S(=O)(=O)C4CC4)C[C@H]3O2)n1,103.3%
4,CN1CCO[C@@H]2CN(S(=O)(=O)c3cccs3)CC[C@@H]2C1.O=C(O)C(F)(F)F,99.53%
5,CN(C)CCn1ccc2ccc(NC(=O)c3ccncc3F)cc21,-14.36%
6,CS(=O)(=O)N1CC2(CCCN2Cc2ccc(Cl)cc2)Cc2ccccc21 (stereo unspecified),113.6%
7,CCCN(C)C(=O)Nc1ccc(C(=O)NCCC(=O)OC)cc1,0.9295%
8,CC(=O)N1CCCC(C(=O)N2Cc3nc(C)n(C)c(=O)c3C2)C1 (stereo unspecified),7.499%
9,CC(=O)NCC1CCN(c2cc(C(C)C)nc3ccnn23)CC1,-0.4994%
10,O=C(NCCCOc1cccnc1)c1cn(Cc2ccccc2F)nn1,-6.028%
11,Cc1ccccc1C(N)c1ccncc1.Cl (stereo unspecified),102.8%
12,CN(C)C(=O)c1ccc(CNC(=O)NCCN(C)C2CCCC2)cc1,0.2327%
13,Cc1cc(C(F)(F)F)nc(N(C)Cc2c(C)noc2C)n1,12%
14,COC(C)(C)CC(C)NCc1nncn1C1CCCCC1 (stereo unspecified),-17.97%
15,COc1cccc(CN2CCCC2Cn2nc(C)nc2C)c1 (stereo unspecified),137%
16,CCOC(=O)CNC(=O)N1CCN(c2ncccn2)CC1,-13.49%
17,CS(=O)(=O)CCCOc1cccc(-n2ccnc2)c1,0.659%
18,O=C(NC(CN1CCCC1)c1ccccc1)c1c(O)cc(F)cc1F (stereo unspecified),-3.42%
19,Cn1ccnc1COc1ccc(CSc2nnnn2C)cc1,6.685%
20,CC(C)n1ccnc1CNC(=O)c1cccc(CCC(C)(C)O)c1,1.765%
21,Cc1nc(CN2CCCN(C(=O)COCC3CC3)CC2)cs1,18.11%
22,Nc1nc(Cn2ccnc2-c2cc(CN3CCCC3)cs2)cs1,4.037%

row,Compound,Percent Effect
1,COc1cc(CNCCc2cnn(C)c2)cc2c1OCCO2,-13.22%
2,CCn1cc(-c2cc(C(F)(F)F)n(CCCN)n2)cn1,69.39%
3,Cc1cc(C(=O)N(C)S(C)(=O)=O)ccc1F,-1.159%
4,O=C(CCn1ccc2cc(Br)ccc21)/N=c1\[nH]nc(C2CCCO2)s1 (stereo unspecified),98.02%
5,COc1cccc(CC(=O)N2CC[C@@H](OC)[C@@H]2Cc2cccnc2)c1.O=C(O)C(F)(F)F,137.5%
6,Cc1nc(C(=O)N2CCC(Nc3cccnn3)CC2)cs1,-1.209%
7,Cc1cnccc1N1CCCN(C(=O)CCCc2cn[nH]c2)CC1,11.82%
8,Cc1ccc(N2CC[C@@H]3[C@@H]2CCN3C(=O)Cc2ccccc2)nn1.O=C(O)C(F)(F)F,108%
9,O=C(NCCn1cccc1)C1CCCN(C2CCCC2)C1 (stereo unspecified),-8.525%
10,CN1Cc2cc(F)ccc2N(CC(O)C(F)(F)F)CCC1=O (stereo unspecified),104.4%
11,Cn1cc(C(NCCc2ccccn2)c2cccc(F)c2)cn1 (stereo unspecified),-5.902%
12,Cc1nn(C)c(C)c1OCC(=O)N1CCC(O)(C(F)(F)F)CC1,-15.17%
13,O=C(CN1CCOC(c2ccc(Cl)c(Cl)c2)C1)NCc1ccco1 (stereo unspecified),-33.51%
14,CCCN1CCC(Nc2cc(-c3ccccc3)ccc2OC)CC1,9.804%
15,Cc1ncc(CC(=O)N2CCCCC2CCN2CCCC2)c(=O)[nH]1 (stereo unspecified),-18.36%
16,Cc1ccc(CN2CCN(Cc3ccncc3)[C@@H]3CS(=O)(=O)C[C@@H]32)cc1,9.085%
17,O=C(c1ccc(-n2cccn2)nc1)N1CCC(Nc2cccnn2)CC1,-1.733%
18,COc1c(CNC2CCCOc3ccccc32)c(C)nn1C (stereo unspecified),-2.484%
19,Cc1cc(NC(=O)Cn2cc(C#N)c(=O)c3cc(Br)ccc32)no1,-1.057%
20,Cc1ccc(C)c(CC(=O)NC2CCCS(=O)(=O)C2)c1 (stereo unspecified),-8.397%
21,Cc1nccn1C1CCCN(C(=O)c2ccc(N3CCCC3)nn2)C1 (stereo unspecified),-4.751%
22,O=C(NCCN1CCOCC1)NCc1ccc(-n2cccn2)cc1,-7.54%

# Source: ChEMBL document CHEMBL3988442, “University of Dundee, Small-Polar-MMV Screening Library” (2021)
